This passage reports outcome, potentiation and activation results from PubChem BioAssay.

Assay [1] relates to TRPC4 beta (transient receptor potential cation channel C4), mouse. Kind of assay: activators of mouse TRPC4 channel, confirmation, cell-based, Fluo4 calcium, HEK293 TRPC4beta/mu-opioid, duplicates, 10 µM (AID 2426;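 active = fluorescence ratio normalized to control raised more than 50% in primary screen plus both repeat runs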). Particulars: Fluo4 calcium fluorescence, at 10 µM; stronger effect = higher value.
Assay [2] relates to transient receptor potential cation channel C4 beta (TRPC4), mouse. Kind of assay: activators of mouse TRPC4 channel, confirmation, cell-based, second round, Fluo4, HEK293 TRPC4beta/mu-opioid, 1 µM (AID 2461;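 active = primary screen active and over 50% activation in each of two duplicate runs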). Particulars: Fluo4 calcium fluorescence, at 1 µM; stronger effect = higher value.
For assay [3], the system named is TRPC4 (transient receptor potential cation channel C4 beta), mouse. Put plainly: positive allosteric modulators of mouse TRPC4, confirmation, cell-based, second round, Fluo-4, HEK293 TRPC4beta/mu-opioid, 1 µM (AID 2554;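 active = primary screen hit whose fluorescence ratio, in both repeats, exceeds the weak agonist control mean by 3 SD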). Particulars: DAMGO EC20, Fluo-4 calcium flux, at 1 µM; stronger effect = higher value. On the technique in general: A change in cytosolic calcium serves as a functional read-out for many receptors and channels.

For assay [4], the system named is TRPC4 beta (transient receptor potential cation channel C4), mouse. Kind of assay: positive allosteric modulators of mouse TRPC4, confirmation, cell-based, Fluo-4, HEK293 TRPC4beta/mu-opioid (AID 2555;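 active = primary screen hit whose calcium fluorescence ratio, in both repeats, exceeds the weak agonist control mean by 3 SD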). Particulars: DAMGO EC20, Fluo-4 calcium flux, at 10 µM; stronger effect = higher value.
Assay [5] addresses Short transient receptor potential channel 4 (Mus musculus) (UniProt Q9QUQ5). Put plainly: inhibitors of mouse TRPC4 channel, confirmation, cell-based, Fluo4, HEK293 TRPC4beta/mu-opioid (AID 2636;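 active = calcium signal cut by more than 3 SD below the full-agonist control yet still positive, in both repeats and the earlier primary screen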). The conditions noted are these: DAMGO, Fluo4 calcium flux, at 10 µM; stronger effect = higher value.
Assay [6] has the same target. Kind of assay: inhibitors of mouse TRPC4 channel, confirmation, cell-based, second round, Fluo4, HEK293 TRPC4beta/mu-opioid, 1 µM (AID 2637;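 active = calcium signal ratio cut to more than 3 SD under the fully stimulated control mean yet still positive, in both repeats and the primary screen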). The conditions noted are these: Fluo4 calcium flux, DAMGO, at 1 µM; stronger effect = higher value.
The target is the same in assay [7]. Put plainly: mouse TRPC4 channel activators, dose response, cell-based, HEK293 TRPC4/mu-opioid, Fluo-4 calcium (AID 434937;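 active = primary screen activator hit with a dose response curve and TRPC4 channel activation at any tested dose; inactive = no activation, no dose response, or not a primary hit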).
Assay [8] shares this target. Kind of assay: TRPC4 positive allosteric modulators, dose response, cell-based, HEK293 TRPC4/mu-opioid, Fluo-4 calcium, EC20 DAMGO (AID 434941;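 active = earlier screen potentiator hit that boosts the TRPC4 ion channel at some dose, with a dose response; inactive = no potentiation, no dose response, or not a prior hit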;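 also: calcium entry triggered by an EC20 dose of DAMGO at the co-expressed mu-opioid receptor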).
Assay [9] shares this target. Kind of assay: mouse TRPC4 channel inhibitors, dose response, cell-based, HEK293 TRPC4/mu-opioid, Fluo-4 calcium (AID 434942;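 active = primary screen inhibitor hit that blocks the TRPC4 channel at some tested dose, yielding a dose curve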).
Assay [10] deals with Short transient receptor potential channel 6 (Mus musculus) (UniProt Q61143). Kind of assay: inhibition of mouse TRPC6 channel, confirmation, selectivity assay for TRPC4 inhibitor project, cell-based, HEK293, membrane potential dye, duplicate (AID 434948;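 active = active in primary screen and both duplicates, each dropping signal beyond three positive-control SD with fluorescence still positive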). The conditions noted are these: HEK293 TRPC6, membrane potential dye fluorescence, at 10 µM, stimulated with maximal-effect acetylcholine; stronger effect = higher value.

Assay [11] has the same target. Put plainly: activation of mouse TRPC6 channel, confirmation, selectivity assay for TRPC4 activator project, cell-based, HEK293, membrane potential dye, duplicate (AID 434950;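 active = membrane potential signal rise above negative control mean plus 3 SD in both duplicates, also active in the earlier TRPC4 screen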). Particulars: HEK293 TRPC6, membrane potential fluorescence, at 10 µM; stronger effect = higher value.
The target is the same in assay [12]. Put plainly: TRPC6 potentiation by TRPC4 potentiator hits, confirmation, selectivity assay for TRPC4 potentiator project, HEK293 cells, membrane potential dye, duplicate (AID 434952). Particulars: HEK293 TRPC6, membrane potential dye fluorescence, at 10 µM, maximal acetylcholine added after compound; stronger effect = higher value.
Assay [13] has as its target Short transient receptor potential channel 4 (Mus musculus) (UniProt Q9QUQ5). Put plainly: calcium flux activators in TRPC4/5HT1a cells, counter-screen for TRPC4 activator project, cell-based, second counter screen, HEK293 TRPC4/5HT1a, Fluo-4 (AID 434977;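 active = calcium signal rise above buffer-control mean plus 5 SD in both duplicates, and also a hit in the primary screen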). Particulars: Fluo-4 calcium flux, at 10 µM; stronger effect = higher value.
The nature of assay [14]: calcium flux inhibitors in TRPC4/5HT1a cells, confirmation, counter-screen for TRPC4 inhibitor project, cell-based, second counter screen, HEK293 TRPC4/5HT1a, Fluo-4 (AID 434978;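 active = primary screen active whose calcium signal fell more than 3 SD beyond the full-serotonin control mean in both duplicate plates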;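 also: serotonin given first at submaximal then at maximal dose after compound preincubation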). The conditions noted are these: Fluo-4 calcium flux, at 10 µM, serotonin added to trigger calcium flux; stronger effect = higher value.
The subject of assay [15] is TRPC4 (mouse), co-expressed with 5HT1a in HEK293. Put plainly: calcium flux potentiators in TRPC4/5HT1a cells, confirmation, counter-screen for TRPC4 potentiator project, cell-based, second counter screen, HEK293 TRPC4/5HT1a, Fluo-4 (AID 434979;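 active = signal rise over 3 SD above mean of control wells given weak agonist, in both repeats and first screen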). The conditions noted are these: Fluo-4 calcium flux, at 10 µM, serotonin added at its EC20 dose; stronger effect = higher value.
The nature of assay [16]: calcium flux activation in mu-opioid HEK293 cells, confirmation, counter-screen for TRPC4 activator project, cell-based, HEK293 mu-opioid receptor line (AID 449723;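 active = hit in primary screen, with calcium signal over 5 SD above buffer well mean in both duplicates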;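 also: counter screen cells carry the mu-opioid receptor alone and lack TRPC4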). The conditions noted are these: Fluo-4 calcium fluorescence, at 10 µM; stronger effect = higher value.
Assay [17] in a line: calcium flux enhancement in mu-opioid HEK293 cells, confirmation, counter-screen for TRPC4 allosteric potentiator project, cell-based, HEK293 mu-opioid receptor line (AID 449724;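 active = calcium signal rise more than 3 SD above the low-dose agonist control mean, in both duplicate plates and the primary screen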;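 also: HEK293 cells carrying mu-opioid receptor only with no TRPC4 channel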). Particulars: Fluo-4 calcium flux, at 10 µM, compound added before EC20 DAMGO stimulus; stronger effect = higher value.
Assay [18] is described as follows: thallium flux activation in parental CHO cells, counter-screen for KCNQ1 potentiator project (AID 493006;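 active = duplicate-averaged activation above buffer control mean plus 5 SD of those controls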;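 as to activation: fluorescence ratio of max minus min over baseline after K+ and Tl+ depolarization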). The conditions noted are these: parental CHO-K1 cells, FluxOR thallium flux, at 10 µM; stronger effect = higher value. (The purpose of a counterscreen is to sort out artefacts and off-target activity.)
Assay [19] deals with Potassium voltage-gated channel subfamily KQT member 1 (Homo sapiens) (UniProt P51787). Put plainly: KCNQ1 potassium channel potentiators, confirmation, FluxOR thallium flux, CHO cells, duplicates (AID 493007;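 active = potentiation averaged over duplicate wells exceeding buffer-only control mean by more than 3 SD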;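 as to outcome: cells depolarized by a potassium plus thallium sulfate stimulus after compound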;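 as to potentiation: 0% = buffer-only wells and 100% = R-L3 activator control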). The conditions noted are these: KCNQ1 cell line, FluxOR thallium flux fluorescence, at 10 µM; stronger effect = higher value, % of reference activator effect, buffer zero.
Assay [20] has as its target Potassium voltage-gated channel subfamily KQT member 2 (Rattus norvegicus) (UniProt O88943). Kind of assay: rat KCNQ2 channel potentiation, selectivity assay for KCNQ1 potentiator project, KCNQ2-CHO-K1 cells (AID 493009;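 active = mean duplicate potentiation above the buffer control mean plus 5 SD of buffer wells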;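 also: assay conditions were tuned for KCNQ1 rather than KCNQ2 modulators; signal is max minus min fluorescence divided by baseline after thallium stimulus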). Particulars: FluxOR thallium flux fluorescence, at 10 µM; stronger effect = higher value, scaled: buffer 0, activator control 100.

For some assays here: Potency and affinity values are given separately. Active and inactive are the calls of the source.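 The calls were made as follows, unless noted: active = compound raising the membrane signal above positive-control mean plus 3 SD in both repeats, and a primary screen hit; inactive = the rest.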

Short transient receptor potential channel 4 (Mus musculus), sequence (Q9QUQ5 whole entry, looked up): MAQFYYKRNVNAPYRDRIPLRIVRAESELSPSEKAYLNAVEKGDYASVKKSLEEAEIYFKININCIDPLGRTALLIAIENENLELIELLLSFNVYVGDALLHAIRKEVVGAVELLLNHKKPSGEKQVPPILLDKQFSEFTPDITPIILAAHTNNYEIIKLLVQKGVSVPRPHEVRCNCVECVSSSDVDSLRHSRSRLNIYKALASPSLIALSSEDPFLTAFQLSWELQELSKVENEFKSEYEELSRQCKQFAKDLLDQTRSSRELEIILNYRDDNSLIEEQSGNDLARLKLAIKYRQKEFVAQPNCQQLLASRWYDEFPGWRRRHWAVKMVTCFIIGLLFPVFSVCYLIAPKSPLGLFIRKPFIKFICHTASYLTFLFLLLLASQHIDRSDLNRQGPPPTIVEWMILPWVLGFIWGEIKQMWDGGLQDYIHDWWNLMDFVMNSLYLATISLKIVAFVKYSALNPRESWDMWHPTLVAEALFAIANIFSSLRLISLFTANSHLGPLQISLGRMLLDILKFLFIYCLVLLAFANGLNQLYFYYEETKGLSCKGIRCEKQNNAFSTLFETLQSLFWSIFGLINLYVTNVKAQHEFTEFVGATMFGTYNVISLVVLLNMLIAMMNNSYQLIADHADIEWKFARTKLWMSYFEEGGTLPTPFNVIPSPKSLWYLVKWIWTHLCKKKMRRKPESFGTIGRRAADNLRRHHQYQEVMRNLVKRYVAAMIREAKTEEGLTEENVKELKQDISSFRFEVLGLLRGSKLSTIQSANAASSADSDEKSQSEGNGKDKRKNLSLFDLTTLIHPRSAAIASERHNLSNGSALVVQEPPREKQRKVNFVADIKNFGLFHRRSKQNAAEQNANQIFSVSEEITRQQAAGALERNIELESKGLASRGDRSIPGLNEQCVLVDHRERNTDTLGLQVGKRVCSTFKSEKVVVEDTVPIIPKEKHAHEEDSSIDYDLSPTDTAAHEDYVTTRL
Short transient receptor potential channel 6 (Mus musculus), sequence (Q61143 whole entry, looked up): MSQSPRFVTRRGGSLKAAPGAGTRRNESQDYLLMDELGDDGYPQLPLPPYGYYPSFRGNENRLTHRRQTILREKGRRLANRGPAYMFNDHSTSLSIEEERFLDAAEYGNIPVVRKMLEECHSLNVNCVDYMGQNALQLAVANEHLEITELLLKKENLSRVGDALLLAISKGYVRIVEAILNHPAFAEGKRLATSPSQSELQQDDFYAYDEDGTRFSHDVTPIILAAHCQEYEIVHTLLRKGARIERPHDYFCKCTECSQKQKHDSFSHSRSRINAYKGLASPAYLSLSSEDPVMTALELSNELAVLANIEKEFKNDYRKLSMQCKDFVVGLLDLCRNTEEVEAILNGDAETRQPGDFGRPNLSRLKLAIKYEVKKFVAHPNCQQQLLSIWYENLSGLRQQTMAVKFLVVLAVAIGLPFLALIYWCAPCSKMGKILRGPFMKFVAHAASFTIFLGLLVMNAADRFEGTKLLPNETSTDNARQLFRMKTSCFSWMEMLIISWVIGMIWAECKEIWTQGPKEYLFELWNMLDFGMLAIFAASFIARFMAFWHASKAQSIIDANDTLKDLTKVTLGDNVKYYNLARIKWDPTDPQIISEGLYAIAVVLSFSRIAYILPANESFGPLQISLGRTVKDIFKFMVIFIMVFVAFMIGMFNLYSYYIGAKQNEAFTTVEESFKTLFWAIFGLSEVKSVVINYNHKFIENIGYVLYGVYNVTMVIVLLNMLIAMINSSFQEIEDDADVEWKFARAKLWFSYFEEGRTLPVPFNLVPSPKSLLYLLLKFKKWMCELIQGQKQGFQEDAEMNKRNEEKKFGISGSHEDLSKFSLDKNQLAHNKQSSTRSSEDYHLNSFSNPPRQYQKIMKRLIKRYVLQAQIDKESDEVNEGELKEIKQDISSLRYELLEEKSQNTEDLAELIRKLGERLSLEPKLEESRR
Potassium voltage-gated channel subfamily KQT member 1 (Homo sapiens), sequence (P51787 whole entry, looked up): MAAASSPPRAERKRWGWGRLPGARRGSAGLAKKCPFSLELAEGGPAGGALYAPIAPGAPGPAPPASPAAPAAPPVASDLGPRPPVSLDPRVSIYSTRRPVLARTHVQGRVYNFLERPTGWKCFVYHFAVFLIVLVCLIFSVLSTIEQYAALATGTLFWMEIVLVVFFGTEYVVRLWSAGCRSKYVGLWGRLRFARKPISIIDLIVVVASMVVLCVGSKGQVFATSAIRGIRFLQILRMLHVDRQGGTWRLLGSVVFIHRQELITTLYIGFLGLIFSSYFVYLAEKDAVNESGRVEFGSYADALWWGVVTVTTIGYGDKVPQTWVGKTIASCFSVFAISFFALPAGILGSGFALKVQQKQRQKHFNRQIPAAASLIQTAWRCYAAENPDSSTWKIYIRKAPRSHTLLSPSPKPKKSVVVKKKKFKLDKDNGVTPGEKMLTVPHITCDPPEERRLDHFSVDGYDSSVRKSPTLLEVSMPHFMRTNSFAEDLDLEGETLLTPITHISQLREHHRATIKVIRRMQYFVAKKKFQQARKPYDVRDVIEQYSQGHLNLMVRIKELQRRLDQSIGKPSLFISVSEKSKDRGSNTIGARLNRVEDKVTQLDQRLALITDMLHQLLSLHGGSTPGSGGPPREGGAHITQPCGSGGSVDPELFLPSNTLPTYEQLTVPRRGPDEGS
Potassium voltage-gated channel subfamily KQT member 2 (Rattus norvegicus), sequence (O88943 whole entry, looked up): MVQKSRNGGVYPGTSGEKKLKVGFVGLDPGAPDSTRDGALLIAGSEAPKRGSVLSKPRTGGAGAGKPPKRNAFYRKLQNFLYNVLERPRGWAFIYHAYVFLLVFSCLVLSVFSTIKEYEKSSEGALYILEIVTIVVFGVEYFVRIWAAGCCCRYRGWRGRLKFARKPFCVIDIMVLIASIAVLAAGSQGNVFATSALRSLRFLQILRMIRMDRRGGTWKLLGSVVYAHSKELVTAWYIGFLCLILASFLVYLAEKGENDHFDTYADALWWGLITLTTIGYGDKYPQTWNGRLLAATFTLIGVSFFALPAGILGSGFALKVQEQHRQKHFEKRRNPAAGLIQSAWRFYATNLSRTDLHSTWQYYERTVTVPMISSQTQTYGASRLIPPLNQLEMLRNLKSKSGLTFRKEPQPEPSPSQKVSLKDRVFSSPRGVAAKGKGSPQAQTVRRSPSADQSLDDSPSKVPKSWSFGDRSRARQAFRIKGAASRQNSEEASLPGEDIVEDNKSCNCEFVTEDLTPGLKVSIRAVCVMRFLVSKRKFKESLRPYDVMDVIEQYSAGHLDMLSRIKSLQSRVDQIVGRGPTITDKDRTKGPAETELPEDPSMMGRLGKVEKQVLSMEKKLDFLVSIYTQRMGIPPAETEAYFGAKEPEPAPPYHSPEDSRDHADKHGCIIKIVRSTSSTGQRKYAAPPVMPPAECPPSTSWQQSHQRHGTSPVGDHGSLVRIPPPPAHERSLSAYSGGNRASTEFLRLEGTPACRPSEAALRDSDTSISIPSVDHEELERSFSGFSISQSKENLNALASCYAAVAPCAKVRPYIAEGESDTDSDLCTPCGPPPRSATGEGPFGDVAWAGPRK

Take `CCN1CCN(c2nc(C)c3c(n2)CC(C)CC3=O)CC1` (stereo not given): the result in [1], in assay [2], in assay [3], in [4], in assay [5] and in [6] was inactive. Besides, the outcome in assay [7], in [8], in [9], in assay [10], in [11] and in [12] was inactive. Further, the result in assay [13], in assay [14], in assay [16] and in assay [17] was inactive. For the same molecule, the potentiation in assay [15] was 8.12% (active).

With `Cc1cc(OCCN2CCCC2)ccc1[N+](=O)[O-]`, the result in [1], in [2], in [5], in assay [6], in assay [7] and in [8] was inactive. Further, the outcome in [9], in [10], in assay [11], in assay [12], in [13] and in assay [14] was inactive. The result in assay [16] and in assay [17] was inactive. The potentiation in assay [3] is 11% (active); in [4], 11% (active); in [15], 13.9% (active).

As for `O=C1CCCC(=O)N1c1ccc(N2CCN(c3ccc([N+](=O)[O-])cc3)CC2)c([N+](=O)[O-])c1`, the outcome in assay [1], in [2], in [3], in assay [5], in assay [6] and in [7] was inactive. Besides, the result in [8], in [9], in assay [10], in assay [11], in assay [12] and in [13] was inactive. In addition, the outcome in [14], in [16] and in assay [17] was inactive. In addition, the potentiation in assay [4] was 11% (active); in assay [15], 14.9% (active).

`Cc1ccc(S(=O)(=O)Nc2ccc(N=Nc3ccc(O)cc3)cc2)cc1`: the result in assay [1], in assay [2], in assay [3], in assay [4], in assay [5] and in assay [6] was inactive. Besides, the outcome in [7], in [8], in [9], in assay [10], in assay [11] and in [12] was inactive. The result in assay [13], in assay [14], in assay [15], in assay [16] and in assay [17] was inactive.

Regarding `Cc1cc(C)c2c(=O)n(CC(=O)Nc3cccc(Cl)c3C)sc2n1`, the result in [1], in assay [2], in assay [3], in assay [5], in assay [6] and in assay [7] was inactive. The result in assay [8], in assay [9], in assay [10], in [11], in assay [12] and in assay [13] was inactive. For the same molecule, the outcome in assay [14], in assay [16], in [17], in assay [18], in assay [19] and in assay [20] was inactive. For the same molecule, the potentiation in [4] is 14% (active); in assay [15], 9.63% (active).

Turning to `CN(C)S(=O)(=O)N1CCC(CCCC2CCN(S(=O)(=O)N(C)C)CC2)CC1`, the outcome in assay [1], in assay [2], in [3], in assay [5], in assay [6] and in assay [7] was inactive. The outcome in assay [8], in [9], in [10], in assay [11], in assay [12] and in assay [13] was inactive. The result in assay [14], in assay [16] and in [17] was inactive. In addition, the potentiation in [4] is 11% (active); in assay [15] it was 8.71% (active); in [19] it was 99.5% (active); in [20], 288% (active). Further, the activation in [18] was 228% (active).

As for `COc1ccc(/C=N/Nc2nc3ccccc3s2)cc1O`, the result in assay [1], in assay [2], in assay [3], in [4], in assay [5] and in assay [6] was inactive. Besides, the outcome in assay [7], in [8], in assay [9], in [10], in assay [11] and in assay [12] was inactive. Further, the outcome in assay [13], in [14], in assay [16] and in assay [17] was inactive. Moreover, the potentiation in assay [15] was 26% (active).
